Compounds without any hit were thinned out: in the full panel of roughly 79,000, 15% have a hit. A number with no mark means an inactive call. Calls of active or inactive are those of the source. Rule as the data show it: active = growth inhibition above about 70%; inactive = the rest.
Experiments:
[1] = NCI Yeast Anticancer Drug Screen. Data for the rad52 strain (AID 147);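 also: 0% = growth of vehicle-treated control cultures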; settings: S. cerevisiae rad52 mutant growth inhibition, active compounds read high
Procedure, shortened: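 Screen used a yeast mutant impaired in DNA repair. After compound exposure, growth was measured. Values reflect inhibition compared with vehicle-treated cells.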

[2] = NCI Yeast Anticancer Drug Screen. Data for the wt1 strain (AID 149);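 also: 0% = growth of vehicle-treated wt1 cultures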; settings: S. cerevisiae wt1 strain (SPY 50644) growth inhibition, active compounds read high
Procedure, shortened: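 Compounds are added to wt1 yeast cultures. Growth is then measured. Inhibition is expressed relative to vehicle-treated controls.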

[3] = NCI Yeast Anticancer Drug Screen. Data for the rad50EPP+ strain (AID 151);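 also: 0% = growth of vehicle-treated control cultures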; settings: S. cerevisiae rad50 mutant strain, active compounds read high
Procedure, shortened: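 Exposing the rad50EPP+ strain to each compound, growth was compared with vehicle-only cultures to give inhibition.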

[4] = NCI Yeast Anticancer Drug Screen. Data for the mgt1 strain (AID 153); settings: S. cerevisiae mgt1 mutant growth inhibition, active compounds read high
Procedure, shortened: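 Genetically defined yeast (mgt1) treated with compound; inhibition of growth expressed against vehicle-treated controls.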

[5] = NCI Yeast Anticancer Drug Screen. Data for the rad50 strain (AID 155);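 also: 0% = growth of vehicle-only cultures of the same strain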; settings: S. cerevisiae rad50 strain growth inhibition, active compounds read high
Procedure, shortened: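 Inhibition values express reduced yeast growth in compound-treated cultures relative to vehicle-treated controls.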

[6] = NCI Yeast Anticancer Drug Screen. Data for the mec2-1 strain (AID 157); settings: S. cerevisiae mec2-1 strain, active compounds read high
Procedure, shortened: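 Readout is yeast growth inhibition, normalised to vehicle-treated controls, in the mec2-1 strain exposed to compound.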

[7] = NCI Yeast Anticancer Drug Screen. Data for the rad14 strain (AID 159);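 also: 0% = growth of vehicle-treated control cultures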; settings: S. cerevisiae rad14 strain growth inhibition, active compounds read high
Procedure, shortened: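 A mutant yeast strain defective in DNA damage repair is treated with compound; inhibition of its growth is scored against untreated, vehicle-exposed cultures.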

[8] = NCI Yeast Anticancer Drug Screen. Data for the sgs1 mgt1 strain (AID 161);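 also: 0% = growth of cultures given vehicle only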; settings: S. cerevisiae sgs1 mgt1 strain, active compounds read high
Procedure, shortened: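 Percent growth inhibition was derived by comparing compound-exposed mutant yeast with vehicle-exposed cultures. The strain carries alterations in DNA damage repair.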

[9] = NCI Yeast Anticancer Drug Screen. Data for the CLN2oe strain (AID 163);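 also: 0% = growth of vehicle-only control cultures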; settings: S. cerevisiae CLN2oe strain, active compounds read high
Procedure, shortened: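 Values reflect how much compound exposure reduced yeast growth, referenced to vehicle-exposed cells. Assay organism is a strain with a defined genetic change affecting cell-cycle control.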

[10] = NCI Yeast Anticancer Drug Screen. Data for the cln2 rad14 strain (AID 165);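 also: 0% = growth equal to vehicle treated cultures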; settings: S. cerevisiae cln2 rad14 strain, active compounds read high
Procedure, shortened: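 Relative to vehicle controls, growth inhibition of compound-treated cln2 rad14 yeast was recorded.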

[11] = NCI Yeast Anticancer Drug Screen. Data for the bub3 strain (AID 167); settings: S. cerevisiae bub3 mutant strain, active compounds read high
Procedure, shortened: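 Steps: expose the mutant yeast strain to compound; grow alongside vehicle-treated cultures; measure growth; express inhibition against the vehicle cultures.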

[12] = NCI Yeast Anticancer Drug Screen. Data for the wt2 strain (AID 169);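 also: 0% = growth of vehicle-treated yeast cultures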; settings: S. cerevisiae wt2 strain growth inhibition, active compounds read high
Procedure, shortened: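 Values express reduction in yeast growth under compound treatment, referenced to vehicle-treated cells.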

[13] = NCI Yeast Anticancer Drug Screen. Data for the mlh1 strain (AID 171);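 also: 0% = growth of vehicle-treated control cultures of the same strain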; settings: S. cerevisiae mlh1 strain growth inhibition, active compounds read high
Procedure, shortened: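 Steps: expose the defined-mutant yeast strain to compound; expose a parallel culture to vehicle; measure growth; express compound effect as inhibition relative to the vehicle culture.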

[14] = NCI Yeast Anticancer Drug Screen. Data for the sgs1 strain (AID 173);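 also: 0% = growth of vehicle-only control cultures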; settings: S. cerevisiae sgs1 mutant, active compounds read high
Procedure, shortened: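 Treat defined-mutant yeast with compound; measure growth; calculate inhibition relative to vehicle-treated cells.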

[15] = NCI Yeast Anticancer Drug Screen. Data for the mlh1 rad18 strain (AID 175); settings: S. cerevisiae mlh1 rad18 strain growth inhibition, active compounds read high
Procedure, shortened: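 Test agents were incubated with a yeast strain of defined genotype (DNA damage repair defect). Inhibition of growth was derived by comparison with vehicle-exposed cultures.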

[16] = NCI Yeast Anticancer Drug Screen. Data for the rad18 strain (AID 177); settings: S. cerevisiae rad18 mutant growth inhibition, active compounds read high
Procedure, shortened: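 A genetically defined yeast mutant impaired in DNA damage repair was treated with test compounds, then its growth was measured against cultures receiving vehicle alone.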

[17] = at 5.0 µM (retest, dose inferred, filed as 0.5)
[18] = at 50.0 µM (retest, dose inferred, filed as 5.0)

SMILES: O=C(NNc1ccccc1)c1ccc(Cl)c(Cl)c1
- growth inhibition ([1]; at 1.2 µM): -1%
- growth inhibition ([1]; at 3.7 µM): 2%
- growth inhibition ([1]; at 11.0 µM): 5%
- growth inhibition ([1]; at 33.0 µM): 26%
- growth inhibition ([1]; at 100.0 µM): 58%
- growth inhibition ([2]; at 1.2 µM): 0%
- growth inhibition ([2]; at 3.7 µM): -1%
- growth inhibition ([2]; at 11.0 µM): 1%
- growth inhibition ([2]; at 33.0 µM): 16%
- growth inhibition ([2]; at 100.0 µM): 46%
- growth inhibition ([3]; at 1.2 µM): -1%
- growth inhibition ([3]; at 3.7 µM): 5%
- growth inhibition ([3]; at 11.0 µM): 13%
- growth inhibition ([3]; at 33.0 µM): 33%
- growth inhibition ([3]; at 100.0 µM): 74% (active)
- growth inhibition ([4]; at 1.2 µM): -1%
- growth inhibition ([4]; at 3.7 µM): -1%
- growth inhibition ([4]; at 11.0 µM): 2%
- growth inhibition ([4]; at 33.0 µM): 8%
- growth inhibition ([4]; at 100.0 µM): 23%
- growth inhibition ([5]; at 1.2 µM): 2%
- growth inhibition ([5]; at 3.7 µM): 5%
- growth inhibition [5, 17]: 4%
- growth inhibition ([5]; at 11.0 µM): 11%
- growth inhibition ([5]; at 33.0 µM): 21%
- growth inhibition [5, 18]: -4%
- growth inhibition ([5]; at 50.0 µM): 38.6%
- growth inhibition ([5]; at 100.0 µM): 61%
- growth inhibition ([6]; at 1.2 µM): -4%
- growth inhibition ([6]; at 3.7 µM): -3%
- growth inhibition [6, 17]: -9%
- growth inhibition ([6]; at 11.0 µM): -5%
- growth inhibition ([6]; at 33.0 µM): 2%
- growth inhibition [6, 18]: 3%
- growth inhibition ([6]; at 50.0 µM): 40.9%
- growth inhibition ([6]; at 100.0 µM): 23%
- growth inhibition ([7]; at 1.2 µM): -2%
- growth inhibition ([7]; at 3.7 µM): -2%
- growth inhibition ([7]; at 11.0 µM): 3%
- growth inhibition ([7]; at 33.0 µM): 4%
- growth inhibition ([7]; at 100.0 µM): 23%
- growth inhibition [8, 17]: 5%
- growth inhibition [8, 18]: 19%
- growth inhibition ([8]; at 50.0 µM): 44.2%
- growth inhibition ([9]; at 1.2 µM): -7%
- growth inhibition ([9]; at 3.7 µM): -3%
- growth inhibition ([9]; at 11.0 µM): 0%
- growth inhibition ([9]; at 33.0 µM): 14%
- growth inhibition ([9]; at 100.0 µM): 40%
- growth inhibition [10, 17]: 31%
- growth inhibition [10, 18]: 18%
- growth inhibition ([10]; at 50.0 µM): 0.2%
- growth inhibition ([11]; at 1.2 µM): -5%
- growth inhibition ([11]; at 3.7 µM): -2%
- growth inhibition [11, 17]: -5%
- growth inhibition ([11]; at 11.0 µM): -7%
- growth inhibition ([11]; at 33.0 µM): 2%
- growth inhibition [11, 18]: 13%
- growth inhibition ([11]; at 50.0 µM): 30.3%
- growth inhibition ([11]; at 100.0 µM): 14%
- growth inhibition ([12]; at 1.2 µM): 1%
- growth inhibition ([12]; at 3.7 µM): -1%
- growth inhibition ([12]; at 11.0 µM): 2%
- growth inhibition ([12]; at 33.0 µM): 15%
- growth inhibition ([12]; at 100.0 µM): 37%
- growth inhibition ([13]; at 1.2 µM): -2%
- growth inhibition ([13]; at 3.7 µM): -3%
- growth inhibition ([13]; at 11.0 µM): -3%
- growth inhibition ([13]; at 33.0 µM): 8%
- growth inhibition ([13]; at 100.0 µM): 47%
- growth inhibition ([14]; at 1.2 µM): -3%
- growth inhibition ([14]; at 3.7 µM): -3%
- growth inhibition ([14]; at 11.0 µM): -1%
- growth inhibition ([14]; at 33.0 µM): 17%
- growth inhibition ([14]; at 100.0 µM): 47%
- growth inhibition [15, 17]: 6%
- growth inhibition [15, 18]: 61%
- growth inhibition ([15]; at 50.0 µM): 44.9%
- growth inhibition ([16]; at 1.2 µM): 2%
- growth inhibition ([16]; at 3.7 µM): 4%
- growth inhibition ([16]; at 11.0 µM): 6%
- growth inhibition ([16]; at 33.0 µM): 37%
- growth inhibition ([16]; at 100.0 µM): 88% (active)

SMILES: Oc1ccc(-c2nc(-c3ccc(F)cc3)c(-c3ccc4ccccc4n3)[nH]2)cc1
- growth inhibition ([1]; at 1.2 µM): -48%
- growth inhibition ([1]; at 3.7 µM): -41%
- growth inhibition ([1]; at 11.0 µM): 85% (active)
- growth inhibition ([1]; at 33.0 µM): 96% (active)
- growth inhibition ([1]; at 100.0 µM): 88% (active)
- growth inhibition ([2]; at 1.2 µM): -60%
- growth inhibition ([2]; at 3.7 µM): -54%
- growth inhibition ([2]; at 11.0 µM): 64%
- growth inhibition ([2]; at 33.0 µM): 18%
- growth inhibition ([2]; at 100.0 µM): 94% (active)
- growth inhibition ([3]; at 1.2 µM): -43%
- growth inhibition ([3]; at 3.7 µM): -37%
- growth inhibition ([3]; at 11.0 µM): -26%
- growth inhibition ([3]; at 33.0 µM): -16%
- growth inhibition ([3]; at 100.0 µM): -18%
- growth inhibition ([4]; at 1.2 µM): -28%
- growth inhibition ([4]; at 3.7 µM): -31%
- growth inhibition ([4]; at 11.0 µM): 81% (active)
- growth inhibition ([4]; at 33.0 µM): 97% (active)
- growth inhibition ([4]; at 100.0 µM): 92% (active)
- growth inhibition ([5]; at 1.2 µM): -31%
- growth inhibition ([5]; at 3.7 µM): -44%
- growth inhibition [5, 17]: 19%
- growth inhibition ([5]; at 11.0 µM): 76% (active)
- growth inhibition ([5]; at 33.0 µM): 97% (active)
- growth inhibition [5, 18]: 54%
- growth inhibition ([5]; at 50.0 µM): 90.5% (active)
- growth inhibition ([5]; at 100.0 µM): 94% (active)
- growth inhibition ([6]; at 1.2 µM): -40%
- growth inhibition ([6]; at 3.7 µM): -27%
- growth inhibition [6, 17]: 16%
- growth inhibition ([6]; at 11.0 µM): 69%
- growth inhibition ([6]; at 33.0 µM): 98% (active)
- growth inhibition [6, 18]: 63%
- growth inhibition ([6]; at 50.0 µM): 93% (active)
- growth inhibition ([6]; at 100.0 µM): 96% (active)
- growth inhibition ([7]; at 1.2 µM): -51%
- growth inhibition ([7]; at 3.7 µM): -49%
- growth inhibition ([7]; at 11.0 µM): -6%
- growth inhibition ([7]; at 33.0 µM): 94% (active)
- growth inhibition ([7]; at 100.0 µM): 91% (active)
- growth inhibition [8, 17]: 0%
- growth inhibition [8, 18]: -41%
- growth inhibition ([8]; at 50.0 µM): 92.2% (active)
- growth inhibition ([9]; at 1.2 µM): -5%
- growth inhibition ([9]; at 3.7 µM): -8%
- growth inhibition ([9]; at 11.0 µM): 93% (active)
- growth inhibition ([9]; at 33.0 µM): 98% (active)
- growth inhibition ([9]; at 100.0 µM): 94% (active)
- growth inhibition [10, 17]: 13%
- growth inhibition [10, 18]: -33%
- growth inhibition ([10]; at 50.0 µM): 90.6% (active)
- growth inhibition ([11]; at 1.2 µM): -32%
- growth inhibition ([11]; at 3.7 µM): -20%
- growth inhibition [11, 17]: 5%
- growth inhibition ([11]; at 11.0 µM): 96% (active)
- growth inhibition ([11]; at 33.0 µM): 98% (active)
- growth inhibition [11, 18]: -31%
- growth inhibition ([11]; at 50.0 µM): 91.8% (active)
- growth inhibition ([11]; at 100.0 µM): 90% (active)
- growth inhibition ([12]; at 1.2 µM): -56%
- growth inhibition ([12]; at 3.7 µM): -40%
- growth inhibition ([12]; at 11.0 µM): 96% (active)
- growth inhibition ([12]; at 33.0 µM): 96% (active)
- growth inhibition ([12]; at 100.0 µM): 93% (active)
- growth inhibition ([13]; at 1.2 µM): -44%
- growth inhibition ([13]; at 3.7 µM): -37%
- growth inhibition ([13]; at 11.0 µM): 36%
- growth inhibition ([13]; at 33.0 µM): 98% (active)
- growth inhibition ([13]; at 100.0 µM): 94% (active)
- growth inhibition ([14]; at 1.2 µM): -34%
- growth inhibition ([14]; at 3.7 µM): -38%
- growth inhibition ([14]; at 11.0 µM): 97% (active)
- growth inhibition ([14]; at 33.0 µM): 98% (active)
- growth inhibition ([14]; at 100.0 µM): 90% (active)
- growth inhibition [15, 17]: 27%
- growth inhibition [15, 18]: 70% (active)
- growth inhibition ([15]; at 50.0 µM): 85.8% (active)
- growth inhibition ([16]; at 1.2 µM): -28%
- growth inhibition ([16]; at 3.7 µM): -36%
- growth inhibition ([16]; at 11.0 µM): 96% (active)
- growth inhibition ([16]; at 33.0 µM): 97% (active)
- growth inhibition ([16]; at 100.0 µM): 94% (active)

— PubChem BioAssay (NCI)
